Assay results reported in PubChem BioAssay (NCATS).
Inconclusive results are not listed. Calls of active or inactive are those of the source. Calls follow the shape of the dose curve; as a rule, active = well fitted curve in the direction sought with a large enough effect; inconclusive = small, poorly fitted or top-dose-only effect, or another doubt; inactive = no such curve, though single readings can be large; an effect the other way counts as inactive or inconclusive.

What was measured:
[1] = Quantitative High-Throughput drug screen in 47 multiple myeloma cell lines against the NCATS MIPE library collection: ARD_JJKsccE7 cell viability assay (AID 1918929)
Method in brief: (§1)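 CellTiter-Glo ATP luminescence gave viability after 48 h compound treatment at 37C of 500 multiple myeloma cells per well. Normalisation used DMSO-only wells as 100% and media-only wells as 0% viability; primary qHTS of approved and investigational drugs.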

[2] = Quantitative High-Throughput drug screen in 47 multiple myeloma cell lines against the NCATS MIPE library collection: Karpas620_DSMZ cell viability assay (AID 1918959); also: nearly all actives have a fitted effect of over 30% in size
Method in brief: (§2)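 Inhibition of cell viability is measured here. Each line was plated at 500 cells per well, treated with MIPE 4.0 drugs, kept 48 hours at 37C, then assayed for ATP content by CellTiter-Glo luminescence.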

[3] = Quantitative High-Throughput drug screen in 47 multiple myeloma cell lines against the NCATS MIPE library collection: KMM1_JCRB cell viability assay (AID 1918960); also: nearly all actives have a fitted effect of over 30% in size
Method in brief: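 Myeloma cells, 500 per well, were exposed to MIPE 4.0 drugs by pin transfer for 48 h at 37 °C, 5% CO2. Viability was read as ATP luminescence with CellTiter-Glo, normalised to DMSO-only (100%) and medium-only (0%) wells.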

[4] = Quantitative High-Throughput drug screen in 47 multiple myeloma cell lines against the NCATS MIPE library collection: KHM11_PLB cell viability assay (AID 1918962); also: nearly all actives have a fitted effect of over 35% in size
Method in brief: as §2

[5] = Quantitative High-Throughput drug screen in 47 multiple myeloma cell lines against the NCATS MIPE library collection: JIM3_ECACC cell viability assay (AID 1918963; also: nearly all actives have a fitted effect of over 35% in size)
Method in brief: as §2

[6] = Quantitative High-Throughput drug screen in 47 multiple myeloma cell lines against the NCATS MIPE library collection: JJN3_DSMZ cell viability assay (AID 1918966; also: nearly all actives have a fitted effect of over 50% in size)
Method in brief: as §1

[7] = Quantitative High-Throughput drug screen in 47 multiple myeloma cell lines against the NCATS MIPE library collection: H1112_PLB cell viability assay (AID 1918967; also: nearly all actives have a fitted effect of over 30% in size)
Method in brief: as §1

[8] = Quantitative High-Throughput drug screen in 47 multiple myeloma cell lines against the NCATS MIPE library collection: INA6_PLB cell viability assay (AID 1918965; also: nearly all actives have a fitted effect of over 55% in size)
Method in brief: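 qHTS of the MIPE 4.0 collection: 500 myeloma cells/well, 48 h drug exposure at 37C in 5% CO2, then CellTiter-Glo for 5 min at room temperature before luminescence reading.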

[9] = Quantitative High-Throughput drug screen in 47 multiple myeloma cell lines against the NCATS MIPE library collection: JIM1_ECACC cell viability assay (AID 1918964)
Method in brief: as §1

Measured: Potency
Potency is read from the fitted curve at half-maximal effect.

C[C@]12C=CC(=O)N[C@@H]1CC[C@H]1[C@H]3CC[C@@H](C(=O)Nc4cc(C(F)(F)F)ccc4C(F)(F)F)[C@@]3(C)CC[C@@H]12
active: [6] 18700 nM | [7] 13200 nM
not listed: [8] | [9]
inactive: all other assays above

Cc1cc(Nc2ncc3c(n2)N(C)C(=O)N(c2cc(NC(=O)c4cccc(C(F)(F)F)c4)ccc2C)C3)n(C)n1
active: [1] 935 nM | [2] 1480 nM | [3] 1180 nM | [5] 2640 nM | [8] 469 nM | [6] 1320 nM | [7] 2640 nM

O=S(=O)(O)CCSSCCS(=O)(=O)O
not listed: [6] | [9]
inactive: all other assays above

Cc1cnn(C)c1C(=O)Nc1cc(Nc2ccc3c(C=Cc4ccccn4)n[nH]c3c2)ccc1F
active: [1] 4180 nM | [2] 20900 nM | [3] 1660 nM | [4] 18700 nM | [5] 5260 nM | [8] 4180 nM | [6] 23500 nM | [7] 8330 nM

C=CC(=O)Nc1ccc2ncnc(Nc3ccc(OCc4cccc(F)c4)c(Cl)c3)c2c1
active: [1] 41.8 nM | [2] 41.8 nM | [3] 148 nM | [4] 6620 nM | [5] 743 nM | [8] 662 nM | [6] 18700 nM | [7] 1050 nM

CC(=O)SCC(Cc1ccccc1)C(=O)NCC(=O)OCc1ccccc1 (stereo not drawn)
active: [1] 8330 nM | [2] 1660 nM | [3] 3320 nM | [4] 7430 nM | [5] 3720 nM | [8] 935 nM | [6] 5900 nM | [7] 1660 nM

C=CC[C@@H]1C=C(C)C[C@H](C)C[C@H](OC)[C@H]2O[C@@](O)(C(=O)C(=O)N3CCCC[C@H]3C(=O)O[C@H](C(C)=C[C@@H]3CC[C@H](O)[C@H](OC)C3)[C@@H](C)[C@@H](O)CC1=O)[C@@H](C)C[C@@H]2OC
active: [1] 2090 nM | [2] 1480 nM | [3] 2090 nM | [5] 3720 nM | [9] 1180 nM | [8] 935 nM | [6] 662 nM | [7] 3320 nM

CCOC(=O)[C@H](CCc1ccccc1)N[C@@H](C)C(=O)N1[C@@H](C(=O)O)C[C@H]2CCC[C@@H]21
active: [1] 9350 nM | [2] 8330 nM | [3] 7430 nM | [5] 13200 nM | [9] 5260 nM | [8] 7430 nM | [7] 14800 nM

C=C1CCC2[C@](C)(CO)C(O)CC[C@]2(C)C1CC=C1C(=O)OCC1O (stereo partly drawn)
not listed: [5] | [6] | [9]
inactive: all other assays above

Cc1ncc(-c2ccnc(Nc3ccc(S(C)(=O)=O)cc3)n2)n1C(C)C
active: [1] 2960 nM | [2] 3720 nM | [3] 1480 nM | [4] 1660 nM | [5] 2350 nM | [8] 1180 nM | [6] 2090 nM | [7] 4180 nM

C[C@@H]1C(=O)O[C@H]2CC34[C@H]5C[C@@H](C(C)(C)C)C36[C@H](OC(=O)[C@@H]6O)O[C@@]4(C(=O)O5)[C@]21O (stereo partly drawn)
not listed: [4] | [6]
inactive: all other assays above

CC(C)C[C@H](NC(=O)CNC(=O)c1cc(Cl)ccc1Cl)B1OC(=O)CC(CC(=O)O)(C(=O)O)O1 (stereo partly drawn)
active: [1] 52.6 nM | [2] 52.6 nM | [3] 41.8 nM | [4] 37.2 nM | [5] 83.3 nM | [8] 33.2 nM | [6] 74.3 nM | [7] 66.2 nM

CC(=O)N[C@@H]1[C@H](O[C@@H]2c3ccc(c(Cl)c3)Oc3cc4cc(c3O[C@H]3O[C@H](CO)[C@@H](O)[C@H](O)[C@H]3NC(=O)CCCCCCCC(C)C)Oc3ccc(cc3Cl)C[C@H]3NC(=O)[C@H](N)c5ccc(O)c(c5)Oc5cc(O)cc(c5)[C@H](NC3=O)C(=O)N[C@H]4C(=O)N[C@H]3C(=O)N[C@@H]2C(=O)N[C@@H](C(=O)O)c2cc(O)cc(O[C@H]4O[C@H](CO)[C@@H](O)[C@H](O)[C@H]4O)c2-c2cc3ccc2O)O[C@H](CO)[C@@H](O)[C@@H]1O
inactive: [1] | [2] | [3] | [5] | [8]

Cc1noc(-c2ccc(CSCCC(=O)O)cc2)c1NC(=O)OC(C)c1ccccc1Cl (stereo not drawn)
not listed: [6] | [8] | [9]
inactive: all other assays above

Nc1nc(=O)n([C@H]2C[C@H](O)[C@@H](CO)O2)cc1F
inactive: [1] | [2] | [6] | [7]
active: [3] 7.4 nM | [5] 1320 nM | [8] 29.6 nM

Cc1onc(-c2ccccc2)c1C(=O)N[C@@H]1C(=O)N2[C@@H](C(=O)O)C(C)(C)S[C@@H]12
not listed: [4] | [6] | [8]
inactive: all other assays above
